Screening results: PubChem, National Center for Advancing Translational Sciences (NCATS)
TDP1 cell noCPT = qHTS for Inhibitors of human tyrosyl-DNA phosphodiesterase 1 (TDP1): qHTS in cells in absence of CPT; DT40 Tdp1-/- hTDP1 cells, no CPT, ATP luminescence, 48 h; Potency, µM (doses to about 46.2 µM), actives largely listed as inhibitors; 15% of 420,000 active; AID 686978, 2013; note: nearly all actives have a fitted effect of over 55% in size
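Stably hTDP1-transfected Tdp1-null chicken DT40 cells were treated with library compounds minus camptothecin and grown for at least 48 hr at 37 °C, after which cellular ATP was quantified by luminescence.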
DT40 TDP1 CPT = growth inhibition of DT40 Tdp1-/-;hTDP1 cells with camptothecin (screen for TDP1 inhibitors); 12% of 420,000 active; chicken DT40 Tdp1-/-;hTDP1 cells + 20 nM CPT, ATP luminescence, 48 h; Potency, µM (top dose mostly 46.2 µM), most hits filed as inhibitors; note: nearly all actives have a fitted effect of over 55% in size
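Chicken DT40 Tdp1-/- cells stably complemented with human TDP1 were seeded at 400 cells/well in medium containing 20 nM camptothecin, exposed to pin-transferred compounds, and grown at 37 °C for at least 48 hr. Viability was read as ATP luminescence.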
HepG2 viability = HepG2 cytotoxicity, counter-screen for TGF-b inhibitors | Potency, µM (titrated, usually from 46.1 µM), usual class: cytotoxic | 0.76% of 410,000 active | HepG2 CAGA-GFP viability, ATP luminescence, 18 h
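CellTiter-Glo luminescence gave cytotoxicity after 18 hours at 37 degrees C. The cells were HepG2 CAGA-GFP in 1% FBS DMEM, stimulated with 500 pg/mL TGF-beta after compound addition. %Activity was normalised to no-cell wells (complete cell-killing) and DMSO (no toxicity), and curves were fitted and classified.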
TGFb SMAD3 inh = blocks TGF-b signaling; HepG2 CAGA-GFP TGF-b/SMAD3 reporter, GFP fluorescence, 18 h; TGF-beta stimulated, 500 pg/mL final; Potency, µM (doses to about 46.1 µM), usual class: inhibitors; 1.2% of 410,000 active; AID 588855; note: nearly all actives have a fitted effect of over 65% in size
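Inhibition of TGF-beta-driven CAGA-GFP reporter expression in HEPG2 cells is measured by cellular GFP fluorescence after 18 h stimulation with 500 pg/mL recombinant TGF-beta in 1% FBS medium at 37 degrees C.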
ATXN2 expr inh = inhibitors of ATXN2 expression | HEK-293 ATXN2-luciferase reporter, luminescence, 24 h | Potency, µM (series often up to 57 µM), usual class: inhibitors | 0.72% of 360,000 active | AID 1745845; note: nearly all actives have a fitted effect of over 55% in size
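qHTS (up to 57 uM final) was run with 24 h compound exposure of reporter cells at 37 °C. Each well was multiplexed: SteadyGlo luminescence measured ATXN2-luciferase expression after a fluorogenic Gly-Phe-AFC viability readout (25 uM final).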
ATXN viability = reduces viability in counter-screen for ATXN expression inhibitors; AID 651635; 0.49% of 400,000 active; S2 cells (HEK-293 line with an ATXN2-luciferase reporter) viability, CellTiter-Fluor protease fluorescence, 24 h; Potency, µM (titrated, usually from 56.7 µM), actives largely listed as cytotoxic; note: nearly all actives have a fitted effect of over 40% in size
A number is an active result; n = inactive; u = inconclusive; x = not tested or not shown; [ ] = another dose, or the depositor's remark. Most compounds without a hit are left out; they make up all but 17% or so of the library. Calls come from the whole dose curve; as a rule, active = well fitted curve in the direction sought with a large enough effect; inconclusive = small, poorly fitted or top-dose-only effect, or another doubt; inactive = no such curve, though single readings can be large; an effect the other way counts as inactive or inconclusive.

SMILES	TDP1 cell noCPT	DT40 TDP1 CPT	HepG2 viability	TGFb SMAD3 inh	ATXN2 expr inh	ATXN viability
COc1ccc(-c2nc(SCC(=O)Nc3ccc4c(c3)OCCO4)c(-c3ccc(C)cc3)[nH]2)cc1OC	18µM	u	n	n	n	u
NC(c1csc(Nc2ccc(C(=O)NCCO)cc2)n1)C1CCCCC1 (configuration not stated)	6.5µM	10µM	n	n	n	n
O=C1CC(c2ccccc2)CC(=O)N1c1ccc(C(F)(F)F)cc1	n	n	n	n	n	n
CC1=Nc2ccccc2/C1=C\c1nc(-c2ccccc2)oc1O	n	n	n	n	n	n
Cn1c(Cc2ccccc2)nnc1SCC(=O)N1CCN(c2ccccc2)CC1	n	u	n	n	n	n
COC(=O)c1cc2ccsc2n1CC(=O)Nc1cc(Cl)ccc1OC	13µM	7.31µM	n	u	n	n
O=C(NCc1ccccc1Cl)c1ccc(CSc2nc3ccncc3[nH]2)cc1	u	n	n	n	n	n
CC(=O)Nc1ccc2c3c(cccc13)CC2	n	n	n	n	n	n
Cc1ccc2nc(C)cc(C(=O)OCC(=O)c3ccc(Cl)c([N+](=O)[O-])c3)c2c1	u	16µM	n	n	n	n
CC(=O)Nc1ccc(NC(=O)COc2cccc3ccccc23)cc1	8.2µM	9.2µM	n	n	x	n
CN(C)c1cccc(NC(=O)c2cccc3c(-c4ccc(F)c(F)c4)coc23)c1	21µM	u	n	n	n	n
CC1(Cc2ccc(C(F)(F)F)o2)C(=O)Nc2cc(-c3ccc(F)cc3F)ccc21 (configuration not stated)	4.6µM	u	20µM	u	u	u
CC(C)Oc1ccc(S(=O)(=O)N2CCOCC2)cc1NC(=O)CSC(=S)N1CCCC1	20.6µM	u	n	n	x	n
Cc1ccc(C(c2nc3ccccc3[nH]2)n2c(-c3ccccc3)nc3ccccc32)cc1 (configuration not stated)	u	u	n	20µM	n	u
CCC(C)(C)c1ccc(OC(=O)c2cccnc2Cl)cc1	u	u	n	n	n	n
Cc1c(Cl)cccc1NC(=O)c1ccco1	n	n	n	n	n	n
COc1cc(CC(=O)NC2CCCc3ccccc32)cc(OC)c1OC (configuration not stated)	u	u	n	n	n	n
CCc1nnc(NC(=O)c2cc(-c3ccc(C)o3)nc3ccccc23)s1	u	u	n	n	n	n
Cc1ccc(N2CCN(C(=O)Nc3cn(CC(C)C)c(=O)c4ccccc34)CC2)c(C)c1	10µM	10µM	n	n	n	n
CCOc1ccc(-c2cc(CCCC(=O)NCc3cccnc3)no2)cc1	20.6µM	23.1µM	n	n	n	u
N#CC(c1ccccc1)c1ccc2c(C(F)(F)F)cc(C(F)(F)F)nc2n1 (configuration not stated)	18µM	13µM	n	u	u	u
COc1ccc(C2=NN(C(=O)CCC(=O)O)C(c3ccccc3F)C2)cc1 (configuration not stated)	n	n	n	n	n	n
CC1(Cc2ccccc2OC(F)(F)F)C(=O)Nc2cc(-c3ccccc3Cl)ccc21 (configuration not stated)	u	u	n	u	u	u
O=C(COc1ccccc1Br)Nc1ccccc1C(F)(F)F	u	n	n	n	x	n
COc1ccc(N(C(=O)COc2ccccc2OC)S(=O)(=O)c2ccc(Cl)cc2)cc1	23µM	16µM	n	u	n	n
SMILES	TDP1 cell noCPT	DT40 TDP1 CPT	HepG2 viability	TGFb SMAD3 inh	ATXN2 expr inh	ATXN viability
CCC(=O)N1CCc2cc(S(=O)(=O)CCC(=O)N3CCN(c4ccc(Cl)cc4)CC3)ccc21	4.1µM	8.2µM	n	u	u	u
COc1ccc(COC(=O)Oc2ccc(CNC(C)=O)cc2OC)c([N+](=O)[O-])c1	n	n	n	n	n	n
COc1ccccc1NC(=S)N1CCN(c2cccc(C)c2C)CC1	2.3µM	5.2µM	n	u	u	n
COc1ccc(CNC(=O)c2ccc3c(c2)nc2n3CCCCC2)c(OC)c1	n	n	n	n	x	x
CC1CC(C)CN(C(=O)COC(=O)c2c[nH]c3ccccc23)C1 (configuration not stated)	n	n	n	n	n	n
CC(C)(C)C(=O)Nc1ccc2nc(SCC(=O)N3CCOCC3)sc2c1	u	n	n	n	x	x
Cc1cc(C=O)c(C)n1-c1ccc(N2CCCC2)c([N+](=O)[O-])c1	26µM	u	n	n	n	n
COc1ccc(NS(=O)(=O)c2ccc(NC(=O)c3ccc(CN4CCOCC4)cc3)cc2)cc1	23µM	18µM	n	n	u	n
COc1ccc(Cl)cc1NC(=O)Cn1ncc2c3ccccc3n(Cc3ccccc3)c2c1=O	14.6µM	u	n	n	n	n
COc1ccc(NC(=O)c2oc3ccc(S(=O)(=O)N4CCCCC4)cc3c2C)cc1Cl	13µM	9.2µM	n	n	u	n
CC(Sc1nncn1C)C(=O)Nc1ccc2ccccc2c1 (configuration not stated)	n	n	n	n	n	n
CSC1=NS(=O)(=O)c2c(C)nn(C)c2S1	u	u	n	n	n	n
CC1CCCCN1C(=O)Cn1c(=O)n(-c2ccc(Cl)cc2)c(=O)c2c3c(sc21)CCC3 (configuration not stated)	u	n	n	n	n	n
Brc1cc2c(cc1/C=N/Nc1nc3ccccc3s1)OCO2	u	15µM	n	n	n	u
Cc1ccc(S(=O)(=O)N2CCCCC2)cc1NC(=O)c1cccs1	n	26µM	n	n	n	n
Cc1cc(N2CCN(C)CC2)nc2ccc(NC(=S)NCCC(C)C)cc12	15µM	23µM	n	n	x	u
CC(C)c1ccc(C2=CC(c3ccc(C(C)C)cc3)n3nnnc3N2)cc1 (configuration not stated)	15µM	15µM	n	n	n	x
COc1cccc(C(=O)NC2CCCC2)c1	n	n	n	n	n	n
CC(=CC(=O)Nc1ccccc1C(=O)O)c1ccc2ccccc2c1	x	x	x	x	n	x
COc1ccc(NC(=O)c2cc(C3CCCCN3S(=O)(=O)c3ccccc3)on2)c(C)c1 (configuration not stated)	8.2µM	u	n	n	n	n
CC1=C(C(=O)OCc2cc(C)on2)N2C(=O)[C@@H](NC(=O)OCc3cc(C)on3)[C@H]2SC1	n	n	n	n	n	n
